Assay results reported in PMC7862700, “An all-to-all approach to the identification of sequence-specific readers for epigenetic DNA modifications on cytosine”.

Key:
Experiment in all cases: DAPPL (digital affinity profiling via proximity ligation, sequencing); 10 mM Tris-HCl pH 7.5, 50 mM NaCl, 1 mM DTT, 4% glycerol, room temperature, 30 min; GST-TFs on glutathione beads, 16-mer random dsDNA library, 0.1% formaldehyde crosslink after washing; high values mean tight binding
ETV5 = ETV5 (Homo sapiens, UniProt P41161 1-510); conditions: protein: recombinant; tags: N-terminal GST; dsDNA, one strand shown
Chain of ETV5 (P41161 whole entry, the tested form may be a part): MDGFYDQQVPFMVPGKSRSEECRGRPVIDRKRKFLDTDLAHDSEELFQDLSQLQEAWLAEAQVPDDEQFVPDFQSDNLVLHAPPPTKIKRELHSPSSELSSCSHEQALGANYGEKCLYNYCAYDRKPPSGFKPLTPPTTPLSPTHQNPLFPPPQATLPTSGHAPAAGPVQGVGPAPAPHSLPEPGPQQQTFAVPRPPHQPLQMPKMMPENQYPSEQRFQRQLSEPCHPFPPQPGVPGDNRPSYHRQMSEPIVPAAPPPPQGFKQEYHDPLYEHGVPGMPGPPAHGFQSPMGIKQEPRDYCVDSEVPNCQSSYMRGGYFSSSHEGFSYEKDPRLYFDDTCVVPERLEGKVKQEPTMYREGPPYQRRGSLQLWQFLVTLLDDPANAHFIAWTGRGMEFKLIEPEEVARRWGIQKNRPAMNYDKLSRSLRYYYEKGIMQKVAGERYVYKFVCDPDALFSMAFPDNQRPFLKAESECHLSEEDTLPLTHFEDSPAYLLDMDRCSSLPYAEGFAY
Method in brief: (§1)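 Binding signal is each hexamer's read frequency for a factor divided by its frequency in the tag-only sample. The factors were GST-fused human transcription factors from yeast, captured on glutathione beads, DNA-barcoded and pooled with that sample. Pools were incubated with 200 nmole of a random double-stranded 16-mer DNA library in Tris/NaCl/DTT/glycerol buffer at room temperature for 30 min, then washed, crosslinked with 0.1% formaldehyde, proximity-ligated with BsaI/T4 ligase (1 h, 37 °C), PCR-amplified and sequenced on an Illumina NextSeq500.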

HSF1 = HSF1 (Homo sapiens, UniProt Q00613 1-529); conditions: protein: recombinant; tags: N-terminal GST; chain copies: 3; dsDNA, one strand shown
Chain of HSF1 (Q00613 whole entry): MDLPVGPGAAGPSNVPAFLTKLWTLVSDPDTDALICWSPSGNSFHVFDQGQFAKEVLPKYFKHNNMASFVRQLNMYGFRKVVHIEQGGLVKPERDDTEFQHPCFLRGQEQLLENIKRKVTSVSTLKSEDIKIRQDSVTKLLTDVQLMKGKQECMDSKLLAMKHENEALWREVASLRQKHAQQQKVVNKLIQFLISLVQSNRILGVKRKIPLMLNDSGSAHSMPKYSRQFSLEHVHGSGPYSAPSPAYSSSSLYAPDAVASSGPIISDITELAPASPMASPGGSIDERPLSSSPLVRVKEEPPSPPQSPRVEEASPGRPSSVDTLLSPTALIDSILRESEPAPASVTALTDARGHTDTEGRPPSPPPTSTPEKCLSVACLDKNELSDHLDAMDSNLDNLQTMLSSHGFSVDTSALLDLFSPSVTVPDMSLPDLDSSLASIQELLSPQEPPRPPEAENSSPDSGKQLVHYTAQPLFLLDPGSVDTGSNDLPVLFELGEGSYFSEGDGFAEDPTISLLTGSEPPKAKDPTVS
Method in brief: as §1

SPIC = biological target: T1, SPIC (Homo sapiens, UniProt Q8N5J4 1-248); conditions: protein: recombinant; tags: N-terminal GST; dsDNA, one strand shown
T1 sequence: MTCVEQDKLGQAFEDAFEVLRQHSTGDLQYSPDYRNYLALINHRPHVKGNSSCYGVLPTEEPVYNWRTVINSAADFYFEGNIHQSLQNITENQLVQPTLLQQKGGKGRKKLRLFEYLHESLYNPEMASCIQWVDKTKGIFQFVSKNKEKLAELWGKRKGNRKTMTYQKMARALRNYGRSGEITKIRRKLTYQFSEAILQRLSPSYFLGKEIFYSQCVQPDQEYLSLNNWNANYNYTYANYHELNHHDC
Method in brief: as §1

ETV2 = biological target: T2, ETV2 (Homo sapiens, UniProt O00321 1-342); conditions: protein: recombinant; tags: N-terminal GST; dsDNA, one strand shown
T2 sequence: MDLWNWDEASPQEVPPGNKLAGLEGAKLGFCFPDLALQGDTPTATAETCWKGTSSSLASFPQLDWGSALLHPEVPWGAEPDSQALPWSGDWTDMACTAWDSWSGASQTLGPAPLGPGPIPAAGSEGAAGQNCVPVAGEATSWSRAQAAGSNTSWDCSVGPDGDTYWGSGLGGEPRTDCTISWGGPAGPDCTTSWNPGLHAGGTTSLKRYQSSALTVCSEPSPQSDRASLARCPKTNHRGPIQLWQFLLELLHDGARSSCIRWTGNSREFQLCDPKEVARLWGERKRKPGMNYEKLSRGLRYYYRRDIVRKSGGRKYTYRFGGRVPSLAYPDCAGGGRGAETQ
Method in brief: as §1

ELF3 = biological target: T3, ELF3 (Homo sapiens, UniProt P78545 1-371); conditions: protein: recombinant; tags: N-terminal GST; dsDNA, one strand shown
T3 sequence: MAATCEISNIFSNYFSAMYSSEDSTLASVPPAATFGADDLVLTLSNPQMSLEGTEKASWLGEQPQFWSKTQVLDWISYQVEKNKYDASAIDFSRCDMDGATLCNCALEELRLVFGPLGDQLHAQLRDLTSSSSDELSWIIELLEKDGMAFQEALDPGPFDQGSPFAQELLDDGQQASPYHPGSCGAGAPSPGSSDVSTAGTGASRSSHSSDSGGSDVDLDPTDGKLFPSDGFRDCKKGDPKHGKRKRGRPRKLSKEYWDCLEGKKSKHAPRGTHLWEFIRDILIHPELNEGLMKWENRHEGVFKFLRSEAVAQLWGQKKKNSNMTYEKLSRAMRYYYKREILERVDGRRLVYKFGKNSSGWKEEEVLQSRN
Method in brief: as §1

CRX = CRX (Homo sapiens, UniProt O43186 1-299); conditions: protein: recombinant; tags: N-terminal GST; dsDNA, one strand shown
Chain of CRX (O43186 whole entry): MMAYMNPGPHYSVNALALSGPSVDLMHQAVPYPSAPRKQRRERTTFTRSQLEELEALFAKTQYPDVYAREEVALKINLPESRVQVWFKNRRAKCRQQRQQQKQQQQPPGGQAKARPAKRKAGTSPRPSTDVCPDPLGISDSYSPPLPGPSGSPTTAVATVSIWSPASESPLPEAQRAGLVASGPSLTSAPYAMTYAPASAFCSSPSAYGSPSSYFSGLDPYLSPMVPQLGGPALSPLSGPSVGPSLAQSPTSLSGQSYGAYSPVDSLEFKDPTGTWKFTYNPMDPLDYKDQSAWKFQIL
Method in brief: as §1

ETV1 = ETV1 (Homo sapiens, UniProt P50549 1-477); conditions: protein: recombinant; tags: N-terminal GST; dsDNA, one strand shown
Chain of ETV1 (P50549 whole entry): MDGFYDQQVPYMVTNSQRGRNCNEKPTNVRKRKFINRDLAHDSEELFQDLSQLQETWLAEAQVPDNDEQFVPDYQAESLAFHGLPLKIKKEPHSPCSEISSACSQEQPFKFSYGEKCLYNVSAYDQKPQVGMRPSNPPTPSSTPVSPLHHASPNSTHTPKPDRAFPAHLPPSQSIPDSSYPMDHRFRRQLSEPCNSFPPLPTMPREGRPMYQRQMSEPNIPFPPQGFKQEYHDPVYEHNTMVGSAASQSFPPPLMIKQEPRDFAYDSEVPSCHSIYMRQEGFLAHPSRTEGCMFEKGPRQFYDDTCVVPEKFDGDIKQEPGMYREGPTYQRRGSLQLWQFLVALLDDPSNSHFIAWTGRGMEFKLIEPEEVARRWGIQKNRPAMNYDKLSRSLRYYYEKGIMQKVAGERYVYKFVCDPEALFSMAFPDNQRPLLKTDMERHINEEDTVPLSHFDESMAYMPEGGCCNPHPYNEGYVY
Method in brief: as §1

ETV3L = biological target: T4, ETV3L (Homo sapiens, UniProt Q6ZN32 1-361); conditions: protein: recombinant; tags: N-terminal GST; dsDNA, one strand shown
T4 sequence: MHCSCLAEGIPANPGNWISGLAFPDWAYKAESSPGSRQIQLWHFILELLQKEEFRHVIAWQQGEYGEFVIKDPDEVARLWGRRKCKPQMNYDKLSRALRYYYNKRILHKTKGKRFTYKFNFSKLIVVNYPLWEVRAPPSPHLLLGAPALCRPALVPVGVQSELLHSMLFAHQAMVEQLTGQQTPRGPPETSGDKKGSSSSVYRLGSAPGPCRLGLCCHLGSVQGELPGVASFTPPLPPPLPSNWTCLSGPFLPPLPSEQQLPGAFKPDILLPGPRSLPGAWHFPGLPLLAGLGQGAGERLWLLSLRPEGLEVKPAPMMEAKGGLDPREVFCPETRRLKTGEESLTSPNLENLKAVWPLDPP
Method in brief: as §1

ETS2 = biological target: T5, ETS2 (Homo sapiens, UniProt P15036 1-469); conditions: protein: recombinant; tags: N-terminal GST; dsDNA, one strand shown
T5 sequence: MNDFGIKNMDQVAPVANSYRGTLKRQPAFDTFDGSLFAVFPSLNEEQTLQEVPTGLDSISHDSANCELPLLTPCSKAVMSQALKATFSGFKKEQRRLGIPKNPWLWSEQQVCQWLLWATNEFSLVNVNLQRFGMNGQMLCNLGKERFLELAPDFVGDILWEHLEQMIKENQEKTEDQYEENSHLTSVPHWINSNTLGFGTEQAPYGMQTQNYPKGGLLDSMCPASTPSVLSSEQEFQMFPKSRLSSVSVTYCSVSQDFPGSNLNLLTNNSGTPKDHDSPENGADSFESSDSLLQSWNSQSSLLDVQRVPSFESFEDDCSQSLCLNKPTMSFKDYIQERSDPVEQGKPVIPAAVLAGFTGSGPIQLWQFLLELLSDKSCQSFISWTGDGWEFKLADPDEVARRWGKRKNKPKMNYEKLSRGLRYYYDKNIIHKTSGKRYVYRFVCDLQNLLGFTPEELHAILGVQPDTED
Method in brief: as §1

ELF5 = biological target: T6, ELF5 (Homo sapiens, UniProt Q9UKW6-2 1-255); conditions: protein: recombinant; tags: N-terminal GST; dsDNA, one strand shown
T6 sequence: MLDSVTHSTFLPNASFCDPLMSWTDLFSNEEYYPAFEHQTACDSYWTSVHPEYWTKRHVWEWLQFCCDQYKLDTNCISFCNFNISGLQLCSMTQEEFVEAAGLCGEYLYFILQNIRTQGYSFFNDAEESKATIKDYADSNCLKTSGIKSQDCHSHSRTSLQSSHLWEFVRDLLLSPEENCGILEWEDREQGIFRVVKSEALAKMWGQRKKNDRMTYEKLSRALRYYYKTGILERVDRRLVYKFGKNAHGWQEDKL
Method in brief: as §1

ETV3 = biological target: T7, ETV3 (Homo sapiens, UniProt P41162-2 1-143); conditions: protein: recombinant; tags: N-terminal GST; dsDNA, one strand shown
T7 sequence: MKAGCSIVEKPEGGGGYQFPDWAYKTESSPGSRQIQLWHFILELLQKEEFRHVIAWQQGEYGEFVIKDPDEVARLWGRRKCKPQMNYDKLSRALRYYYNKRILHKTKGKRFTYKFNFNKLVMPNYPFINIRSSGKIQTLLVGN
Method in brief: as §1

ETV6 = ETV6 (Homo sapiens, UniProt P41212 1-452); conditions: protein: recombinant; tags: N-terminal GST; dsDNA, one strand shown
Chain of ETV6 (P41212 whole entry): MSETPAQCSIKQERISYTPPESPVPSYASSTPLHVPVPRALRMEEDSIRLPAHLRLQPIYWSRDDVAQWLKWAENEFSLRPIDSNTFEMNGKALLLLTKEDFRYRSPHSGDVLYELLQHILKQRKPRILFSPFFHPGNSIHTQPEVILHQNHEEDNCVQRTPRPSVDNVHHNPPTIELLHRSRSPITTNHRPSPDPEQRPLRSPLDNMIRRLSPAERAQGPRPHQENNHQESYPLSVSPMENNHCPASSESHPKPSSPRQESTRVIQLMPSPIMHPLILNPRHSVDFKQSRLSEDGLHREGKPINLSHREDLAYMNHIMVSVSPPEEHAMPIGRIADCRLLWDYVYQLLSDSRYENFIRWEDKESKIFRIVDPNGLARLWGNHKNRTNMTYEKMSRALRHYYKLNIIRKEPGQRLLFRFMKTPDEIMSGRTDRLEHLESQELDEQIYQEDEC
Method in brief: as §1

FEV = biological target: T8, FEV (Homo sapiens, UniProt Q99581 1-238); conditions: protein: recombinant; tags: N-terminal GST; dsDNA, one strand shown
T8 sequence: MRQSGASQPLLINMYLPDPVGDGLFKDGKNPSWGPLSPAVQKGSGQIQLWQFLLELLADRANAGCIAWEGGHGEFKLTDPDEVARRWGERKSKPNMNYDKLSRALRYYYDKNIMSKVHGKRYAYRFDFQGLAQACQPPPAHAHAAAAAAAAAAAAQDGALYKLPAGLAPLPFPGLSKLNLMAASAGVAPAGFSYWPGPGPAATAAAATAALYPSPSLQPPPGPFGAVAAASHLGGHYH
Method in brief: as §1

ELF4 = ELF4 (Homo sapiens, UniProt Q99607 1-663); conditions: protein: recombinant; tags: N-terminal GST; dsDNA, one strand shown
Chain of ELF4 (Q99607 whole entry): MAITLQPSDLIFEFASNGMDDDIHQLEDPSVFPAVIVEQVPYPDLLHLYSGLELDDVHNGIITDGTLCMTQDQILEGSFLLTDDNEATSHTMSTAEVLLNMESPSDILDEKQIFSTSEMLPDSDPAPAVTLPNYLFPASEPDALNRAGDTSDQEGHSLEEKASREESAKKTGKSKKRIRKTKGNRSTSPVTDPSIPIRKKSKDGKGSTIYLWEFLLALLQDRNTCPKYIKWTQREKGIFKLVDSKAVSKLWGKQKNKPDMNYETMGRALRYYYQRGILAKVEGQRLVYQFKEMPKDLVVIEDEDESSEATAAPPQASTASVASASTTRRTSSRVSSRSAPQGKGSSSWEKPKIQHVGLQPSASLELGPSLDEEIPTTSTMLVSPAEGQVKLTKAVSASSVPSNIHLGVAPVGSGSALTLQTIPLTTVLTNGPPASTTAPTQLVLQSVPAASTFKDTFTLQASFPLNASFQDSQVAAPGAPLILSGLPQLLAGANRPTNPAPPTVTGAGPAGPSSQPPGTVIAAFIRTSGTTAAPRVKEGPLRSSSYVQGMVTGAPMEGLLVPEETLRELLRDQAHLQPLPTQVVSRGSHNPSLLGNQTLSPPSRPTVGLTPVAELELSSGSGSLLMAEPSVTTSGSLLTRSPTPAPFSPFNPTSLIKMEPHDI
Method in brief: as §1

ELK4 = biological target: T9, ELK4 (Homo sapiens, UniProt P28324-2 1-405); conditions: protein: recombinant; tags: N-terminal GST; dsDNA, one strand shown
T9 sequence: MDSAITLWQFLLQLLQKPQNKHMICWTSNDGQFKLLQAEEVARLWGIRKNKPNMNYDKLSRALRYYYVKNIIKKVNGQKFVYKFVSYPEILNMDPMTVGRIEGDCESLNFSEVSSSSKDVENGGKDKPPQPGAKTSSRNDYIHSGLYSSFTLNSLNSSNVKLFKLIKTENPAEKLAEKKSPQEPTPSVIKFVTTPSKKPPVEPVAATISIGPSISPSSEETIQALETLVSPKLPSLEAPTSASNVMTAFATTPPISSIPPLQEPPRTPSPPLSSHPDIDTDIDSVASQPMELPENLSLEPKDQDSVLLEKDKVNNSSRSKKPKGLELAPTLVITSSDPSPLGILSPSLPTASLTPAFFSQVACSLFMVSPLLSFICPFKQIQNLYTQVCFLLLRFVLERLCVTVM
Method in brief: as §1

ERF = biological target: T10, ERF (Homo sapiens, UniProt P50548 1-548); conditions: protein: recombinant; tags: N-terminal GST; dsDNA, one strand shown
T10 sequence: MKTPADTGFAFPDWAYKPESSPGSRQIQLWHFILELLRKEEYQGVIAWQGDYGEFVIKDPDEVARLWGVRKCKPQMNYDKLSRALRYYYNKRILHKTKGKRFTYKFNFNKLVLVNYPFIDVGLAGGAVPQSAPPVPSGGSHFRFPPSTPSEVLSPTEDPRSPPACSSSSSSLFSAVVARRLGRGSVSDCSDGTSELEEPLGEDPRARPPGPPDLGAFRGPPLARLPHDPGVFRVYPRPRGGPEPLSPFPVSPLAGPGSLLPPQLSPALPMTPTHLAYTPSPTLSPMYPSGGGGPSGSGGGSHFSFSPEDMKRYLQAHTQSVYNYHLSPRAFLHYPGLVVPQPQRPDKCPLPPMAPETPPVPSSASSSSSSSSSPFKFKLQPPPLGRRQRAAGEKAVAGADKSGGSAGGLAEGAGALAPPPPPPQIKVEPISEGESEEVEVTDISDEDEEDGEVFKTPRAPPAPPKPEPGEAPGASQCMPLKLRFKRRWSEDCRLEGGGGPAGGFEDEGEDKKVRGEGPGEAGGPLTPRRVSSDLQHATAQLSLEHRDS
Method in brief: as §1

SPDEF = biological target: T11, SPDEF (Homo sapiens, UniProt O95238 1-335); conditions: protein: recombinant; tags: N-terminal GST; dsDNA, one strand shown
T11 sequence: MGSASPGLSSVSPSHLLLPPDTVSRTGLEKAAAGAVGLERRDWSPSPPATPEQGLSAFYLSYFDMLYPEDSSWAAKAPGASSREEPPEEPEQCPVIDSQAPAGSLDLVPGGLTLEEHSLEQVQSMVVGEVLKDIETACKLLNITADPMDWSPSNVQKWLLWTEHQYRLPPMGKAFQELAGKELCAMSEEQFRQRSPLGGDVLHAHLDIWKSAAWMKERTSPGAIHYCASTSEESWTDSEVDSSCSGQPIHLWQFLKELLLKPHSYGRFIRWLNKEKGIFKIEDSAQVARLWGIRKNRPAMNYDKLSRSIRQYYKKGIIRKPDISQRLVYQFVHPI
Method in brief: as §1

ETV7 = biological target: T12, ETV7 (Homo sapiens, UniProt Q9Y603 1-341); conditions: protein: recombinant; tags: N-terminal GST; dsDNA, one strand shown
T12 sequence: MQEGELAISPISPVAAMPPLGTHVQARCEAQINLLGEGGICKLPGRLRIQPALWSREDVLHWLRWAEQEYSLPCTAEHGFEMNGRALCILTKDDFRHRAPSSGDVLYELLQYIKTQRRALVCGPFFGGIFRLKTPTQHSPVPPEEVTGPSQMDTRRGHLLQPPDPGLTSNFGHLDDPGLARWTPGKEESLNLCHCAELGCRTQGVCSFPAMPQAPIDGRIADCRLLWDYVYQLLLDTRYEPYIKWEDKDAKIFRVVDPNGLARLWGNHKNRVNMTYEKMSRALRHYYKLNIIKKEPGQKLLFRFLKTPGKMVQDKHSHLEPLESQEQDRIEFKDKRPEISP
Method in brief: as §1

Row | Sequence | binding signal (ETV5) | binding signal (HSF1) | binding signal (SPIC) | binding signal (ETV2) | binding signal (ELF3) | binding signal (CRX) | binding signal (ETV1) | binding signal (ETV3L) | binding signal (ETS2) | binding signal (ELF5) | binding signal (ETV3) | binding signal (ETV6) | binding signal (FEV) | binding signal (ELF4) | binding signal (ELK4) | binding signal (ERF) | binding signal (SPDEF) | binding signal (ETV7)
1 | TAAGCG | 1.02 fold enrichment (6-mer frequency, TF over GST control) | 1.34 fold enrichment (6-mer frequency, TF over GST control) | 1.04 fold enrichment (6-mer frequency, TF over GST control) | 1.05 fold enrichment (6-mer frequency, TF over GST control) | 1.19 fold enrichment (6-mer frequency, TF over GST control) | 1.86 fold enrichment (6-mer frequency, TF over GST control) | 1 fold enrichment (6-mer frequency, TF over GST control) | 1.03 fold enrichment (6-mer frequency, TF over GST control) | 1.05 fold enrichment (6-mer frequency, TF over GST control) | 1.01 fold enrichment (6-mer frequency, TF over GST control) | 1.05 fold enrichment (6-mer frequency, TF over GST control) | 1.01 fold enrichment (6-mer frequency, TF over GST control) |  |  |  |  |  | 
2 | AAAAGA | 1.12 fold enrichment (6-mer frequency, TF over GST control) | 1.43 fold enrichment (6-mer frequency, TF over GST control) |  | 1.1 fold enrichment (6-mer frequency, TF over GST control) | 1.17 fold enrichment (6-mer frequency, TF over GST control) | 1.28 fold enrichment (6-mer frequency, TF over GST control) | 1.14 fold enrichment (6-mer frequency, TF over GST control) | 1.1 fold enrichment (6-mer frequency, TF over GST control) | 1.22 fold enrichment (6-mer frequency, TF over GST control) | 1.13 fold enrichment (6-mer frequency, TF over GST control) | 1.07 fold enrichment (6-mer frequency, TF over GST control) | 1.21 fold enrichment (6-mer frequency, TF over GST control) | 1.07 fold enrichment (6-mer frequency, TF over GST control) | 1.2 fold enrichment (6-mer frequency, TF over GST control) | 1.2 fold enrichment (6-mer frequency, TF over GST control) | 1.24 fold enrichment (6-mer frequency, TF over GST control) | 1.1 fold enrichment (6-mer frequency, TF over GST control) | 1.1 fold enrichment (6-mer frequency, TF over GST control)
